Measured values published in PubChem BioAssay (Tox21).
Active and inactive are the calls of the source. Calls follow the shape of the dose curve; as a rule, active = well fitted curve in the direction sought with a large enough effect in the repeat runs; inconclusive = weak or mixed curves; inactive = flat fitted curve, though single readings scatter.

Assay: qHTS assay to test for compound auto fluorescence at 460 nm (blue) in HEK293 cell free culture (AID 720681)
Conditions: cell-free medium, autofluorescence 405/460 nm (blue); series mostly up to 91.3 µM; fluorescence, % of fluorescent control: at the top concentration
Summary of the method: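 Test compounds were pinned into cell-free culture medium (DMEM with 10% FBS) and fluorescence was read directly at Ex/Em 405/460 nm. Signals were expressed as fluorescence equivalents of triamterene, with DMSO vehicle as control.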
% is scaled to controls: 0 for no effect and ±100 for the full control effect.

SMILES | fluorescence, % of fluorescent control | outcome
CO[C@@]1(NC(=O)CSCC#N)C(=O)N2C(C(=O)O)=C(CSc3nnnn3C)CS[C@@H]21 | 0.13% [at 46 µM] (inactive) | –
Nc1ccc(Oc2ccc(N)c(N)c2)cc1 | -0.442% (inactive) | –
CCOc1ccc(NS(=O)(=O)c2ccc(N)cc2)nn1 | -0.139% [at 46 µM] (inactive) | –
C=CCCC=C | -0.0665% [at 95.7 µM] (inactive) | –
Nc1cccc(S(=O)(=O)O)c1 | 0.413% (inactive) | –
CC(CNC1CCCCC1)OC(=O)c1ccccc1 (stereo not given) | 0.0629% [at 18.6 µM] (inactive) | –
C1CCOC1 | 0.0861% [at 95.7 µM] (inactive) | –
Cc1c(-c2ccccc2)oc2c(C(=O)OCCN3CCCCC3)cccc2c1=O | 0.0764% [at 18.6 µM] (inactive) | –
CCCCC1CCC(=O)O1 (stereo not given) | -0.01% (inactive) | –
CCCN(CCC)C(=O)C(CCC(=O)O)NC(=O)c1ccccc1 (stereo not given) | 0.749% [at 46 µM] (inactive) | –
CCN(CC)CCOc1ccc(Cc2ccccc2)cc1 | 0.0124% [at 46 µM] (inactive) | –
CCCCCCCCCCCCCCCCOP(=O)([O-])OCC[N+](C)(C)C | -0.103% [at 46 µM] (inactive) | –
COc1ccc2nc(NC(=O)Nc3ccccc3)sc2c1 | -0.108% [at 46 µM] (inactive) | –
O=C(O)C(=O)Cc1c[nH]c2ccccc12 | 0.0647% (inactive) | –
O=C(CC(=O)C(F)(F)F)c1ccccc1 | 0.0049% [at 95.7 µM] (inactive) | –
CCCCOc1cc(C(=O)NCCN(CC)CC)c2ccccc2n1 | 0.0819% [at 18.6 µM] (inactive) | –
Cc1ncc(CO)c(CN)c1O | 0.975% [at 46 µM] (inactive) | –
CCC/C=C/CO | -0.0107% (inactive) | –

SMILES | fluorescence, % of fluorescent control | outcome
COC(=O)C(C)O (stereo not given) | 0.041% [at 95.7 µM] (inactive) | –
CCc1nnc(NS(=O)(=O)c2ccc(N)cc2)s1 | -0.0152% [at 46 µM] (inactive) | –
N#Cc1ccc(C(c2ccc(C#N)cc2)n2cncn2)cc1 | – | inactive
O=C(O)[C@@H](O)[C@H](O)[C@H](O)[C@@H](O)C(=O)O | 0.0649% [at 46 µM] (inactive) | –
Cc1cc(S(=O)(=O)O)c(N)cc1Cl | 0.0408% (inactive) | –
O=C(O)c1cccc(Cl)c1Cl | 0.0155% (inactive) | –
Cc1c(C(=O)NCCO)[n+](=O)c2ccccc2n1[O-] | 0.0303% [at 46 µM] (inactive) | –
CC(C)(C)c1cccc(O)c1 | -0.0543% (inactive) | –
Cc1ccc(C=O)s1 | 0.145% (inactive) | –
CC1(C)O[C@@H]2C[C@H]3[C@@H]4CCC5=CC(=O)CC[C@]5(C)[C@@]4(F)[C@@H](O)C[C@]3(C)[C@]2(C(=O)CCl)O1 | -0.106% [at 18.6 µM] (inactive) | –
COc1nc(C)nc(NC(=O)NS(=O)(=O)c2ccccc2OCCCl)n1 | 0.0773% (inactive) | –
CN1CCN(c2c(F)cc3c(=O)c(C(=O)O)cn4c3c2SCC4)CC1 | 0.462% [at 46 µM] (inactive) | –
CCCCc1ccc2nc(NC(=O)OC)[nH]c2c1 | -0.0022% [at 18.6 µM] (inactive) | –
CCNCCO | 0.0307% (inactive) | –
CN(C)CCOc1ccccc1Cc1ccccc1 | -0.0229% [at 46 µM] (inactive) | –
Cc1cc2nc(N)sc2cc1C | -0.0241% (inactive) | –
CN1CCN(c2c(F)cc3c(=O)c(C(=O)O)cn(CCF)c3c2F)CC1 | -0.0342% [at 46 µM] (inactive) | –

Assay: qHTS assay to test for compound auto fluorescence at 535 nm (green) in HEK293 cell free culture (AID 720682)
Conditions: cell-free medium, green autofluorescence 485/535 nm, active compounds read high; series mostly up to 91.3 µM; activity change: at the top concentration
Summary of the method: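 Intrinsic compound fluorescence is measured in culture medium containing 10% FBS, with excitation at 485 nm and detection at 535 nm, referenced to fluorescein.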

SMILES | activity change | outcome
CO[C@@]1(NC(=O)CSCC#N)C(=O)N2C(C(=O)O)=C(CSc3nnnn3C)CS[C@@H]21 | 0.0901% [at 46 µM] (inactive) | –
Nc1ccc(Oc2ccc(N)c(N)c2)cc1 | 0.484% (inactive) | –
CCOc1ccc(NS(=O)(=O)c2ccc(N)cc2)nn1 | -0.0947% [at 46 µM] (inactive) | –
C=CCCC=C | -0.0007% [at 95.7 µM] (inactive) | –
Nc1cccc(S(=O)(=O)O)c1 | 0.073% (inactive) | –
CC(CNC1CCCCC1)OC(=O)c1ccccc1 (stereo not given) | 0.0004% [at 18.6 µM] (inactive) | –
C1CCOC1 | 0.18% [at 95.7 µM] (inactive) | –
CCCCC1CCC(=O)O1 (stereo not given) | -0.0067% (inactive) | –
CCCN(CCC)C(=O)C(CCC(=O)O)NC(=O)c1ccccc1 (stereo not given) | 0.005% [at 46 µM] (inactive) | –
CCN(CC)CCOc1ccc(Cc2ccccc2)cc1 | -0.0551% [at 46 µM] (inactive) | –
CCCCCCCCCCCCCCCCOP(=O)([O-])OCC[N+](C)(C)C | -0.211% [at 46 µM] (inactive) | –
COc1ccc2nc(NC(=O)Nc3ccccc3)sc2c1 | -0.0643% [at 46 µM] (inactive) | –
O=C(O)C(=O)Cc1c[nH]c2ccccc12 | 0.0685% (inactive) | –
O=C(CC(=O)C(F)(F)F)c1ccccc1 | 0.0637% [at 95.7 µM] (inactive) | –
CCCCOc1cc(C(=O)NCCN(CC)CC)c2ccccc2n1 | -0.0175% [at 18.6 µM] (inactive) | –
Cc1ncc(CO)c(CN)c1O | -0.0156% [at 46 µM] (inactive) | –
CCC/C=C/CO | -0.0722% (inactive) | –
COC(=O)C(C)O (stereo not given) | 0.018% [at 95.7 µM] (inactive) | –
CCc1nnc(NS(=O)(=O)c2ccc(N)cc2)s1 | -0.0573% [at 46 µM] (inactive) | –
N#Cc1ccc(C(c2ccc(C#N)cc2)n2cncn2)cc1 | – | inactive
O=C(O)[C@@H](O)[C@H](O)[C@H](O)[C@@H](O)C(=O)O | 0.0008% [at 46 µM] (inactive) | –
Cc1cc(S(=O)(=O)O)c(N)cc1Cl | -0.0263% (inactive) | –
CC(C)(C)c1cccc(O)c1 | 0.0316% (inactive) | –
Cc1ccc(C=O)s1 | -0.0482% (inactive) | –
CC1(C)O[C@@H]2C[C@H]3[C@@H]4CCC5=CC(=O)CC[C@]5(C)[C@@]4(F)[C@@H](O)C[C@]3(C)[C@]2(C(=O)CCl)O1 | 0.0954% [at 18.6 µM] (inactive) | –
CN1CCN(c2c(F)cc3c(=O)c(C(=O)O)cn4c3c2SCC4)CC1 | 0.0005% [at 46 µM] (inactive) | –
CCCCc1ccc2nc(NC(=O)OC)[nH]c2c1 | 0.0865% [at 18.6 µM] (inactive) | –
CN(C)CCOc1ccccc1Cc1ccccc1 | 0.0603% [at 46 µM] (inactive) | –
Cc1cc2nc(N)sc2cc1C | 0% (inactive) | –
CN1CCN(c2c(F)cc3c(=O)c(C(=O)O)cn(CCF)c3c2F)CC1 | -0.036% [at 46 µM] (inactive) | –

Assay: qHTS assay to test for compound auto fluorescence at 590 nm (red) in HEK293 cell free culture (AID 720683)
Conditions: cell-free medium autofluorescence, Ex540/Em590 red; series mostly up to 91.3 µM; fluorescence, % of fluorescent control: at the top concentration
Summary of the method: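 Tox21 10K library compounds were pinned into cell-free DMEM with 10% FBS and fluorescence was read at excitation 540 nm. Activity is expressed as Rose Bengal sodium equivalency.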

SMILES | fluorescence, % of fluorescent control
Cc1c(-c2ccccc2)oc2c(C(=O)OCCN3CCCCC3)cccc2c1=O | -0.0474% [at 18.6 µM] (inactive)
O=C(O)c1cccc(Cl)c1Cl | 0.0142% (inactive)
Cc1c(C(=O)NCCO)[n+](=O)c2ccccc2n1[O-] | 0.326% [at 46 µM] (inactive)
COc1nc(C)nc(NC(=O)NS(=O)(=O)c2ccccc2OCCCl)n1 | 0.407% (inactive)
CCNCCO | -0.0755% (inactive)
